This is an account of results in PubChem BioAssay (Tox21).

Inconclusive results are not listed. More than one record can exist for a structure, and the calls need not agree. Activity calls are given as the source filed them. Unless noted, calls follow the shape of the dose curve; as a rule, active = well fitted curve in the direction sought with a large enough effect in the repeat runs; inconclusive = weak or mixed curves; inactive = no such curve, though single readings can be large; an effect the other way counts as inactive or inconclusive.

Test [1] is described as follows: qHTS assay to identify aromatase inhibitors - cell viability counter screen (AID 743084;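 also: cells stimulated with testosterone during compound exposure; nearly all actives have a fitted effect of over 55% in size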; also: potency is read from the fitted curve at half-maximal effect). (In general: In qHTS, concentration-response curves come from the screen itself.)
In test [2] the target is Aryl hydrocarbon receptor (Homo sapiens) (UniProt P35869). The test is described as follows: qHTS assay to identify small molecule that activate the aryl hydrocarbon receptor (AhR) signaling pathway (AID 743085). Also: nearly all actives have a fitted effect of over 15% in size. Also: potency is read from the fitted curve at half-maximal effect.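 As to activation: HG2L7.5c1 human HepG2 liver cells with stably integrated DRE-driven firefly reporter; series mostly up to about 70 µM.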 The essentials: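 HepG2 cells stably carrying a 20-DRE firefly luciferase reporter (HG2L7.5c1) treated with compound for 24 hr at 37C. Luciferase read by ONE-Glo luminescence, with CellTiter-Fluor viability read first.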

A short description of test [3]: qHTS assay to identify small molecule that activate the aryl hydrocarbon receptor (AhR) signaling pathway - cell viability counter screen (AID 743086). Also: nearly all actives have a fitted effect of over 45% in size. Also: potency is read from the fitted curve at half-maximal effect. As to viability change, negative = cytotoxic: series mostly up to about 70 µM. The essentials: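 HepG2-AhR-luc (HG2L7.5c1) cells, 4000/well, treated 24 h at 37 C with compound; viability measured as CellTiter-Fluor fluorescence after 30 min in the same wells as the luciferase read.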
The target of test [4] is Peroxisome proliferator-activated receptor gamma (Homo sapiens) (UniProt P37231). The test is described as follows: qHTS assay to identify small molecule agonists of the peroxisome proliferator-activated receptor gamma (PPARg) signaling pathway (AID 743094; active = well fitted activation curve with a large enough effect in the signal ratio in the repeat runs, not every such curve was filed as active; the % refers to the signal ratio). The procedure, abridged:
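GeneBLAzer PPARg UAS-bla HEK293H cells were plated, rested 5 h, then exposed to compounds for 17 h at 37C. Beta-lactamase activity was read by LiveBLAzer B/G FRET substrate fluorescence after 1 h at room temperature.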

Test [5] shares this target. The test is described as follows: qHTS assay to identify small molecule antagonists of the peroxisome proliferator-activated receptor gamma (PPARg) signaling pathway (AID 743191; calls by dose curve; also: series mostly up to about 63 µM; nearly all actives have a fitted effect of over 30% in size). The essentials:
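GeneBLAzer PPARg UAS-bla HEK293H cells, 5 h post-plating, exposed to compounds 17 h at 37C. LiveBLAzer B/G FRET substrate added for 1 h at room temperature; beta-lactamase reporter read by fluorescence intensity.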

Test [6] can be described thus: qHTS assay to identify small molecule antagonists of the peroxisome proliferator-activated receptor gamma (PPARg) signaling pathway - cell viability counter screen (AID 743194). Also: nearly all actives have a fitted effect of over 55% in size. Particulars: Potency: co-treated with 50 nM rosiglitazone. The procedure, abridged: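 Cytotoxicity counter screen in PPARg-bla HEK293H cells, same wells as reporter assay. Compounds plus 50 nM rosiglitazone (final) for 17 h at 37 C, then viability read by CellTiter-Glo luminescence.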

Test [7] can be described thus: qHTS assay for small molecule agonists of the antioxidant response element (ARE) signaling pathway (AID 743202; active = well fitted activation curve with a large enough effect in the signal ratio in the repeat runs, not every such curve was filed as active; the % refers to the signal ratio). The essentials:
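ARE-bla HepG2 cells (beta-lactamase reporter under the antioxidant response element), plated 5 hours, then exposed to compounds 16 hours at 37 C. LiveBLAzer B/G FRET substrate added for 2 hours at room temperature; fluorescence intensity read.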

Test [8] can be described thus: qHTS assay for small molecule agonists of the antioxidant response element (ARE) signaling pathway - cell viability counter screen (AID 743203; calls by dose curve; also: nearly all actives have a fitted effect of over 55% in size). The procedure, abridged:
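ARE-bla HepG2 cells were plated, rested 5 h at 37C/5% CO2, then exposed to compounds in DMSO for 16 h. Viability was read as CellTiter-Glo luminescence after 30 min at room temperature, in the same wells as the ARE screen.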

A short description of test [9]: qHTS assay for small molecule activators of the heat shock response signaling pathway - cell viability counter screen (AID 743209). Also: nearly all actives have a fitted effect of over 50% in size. The procedure, abridged: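 HSE-bla HeLa cells plated overnight, then exposed to Tox21 compounds (23 nL in DMSO) for 5 h at 37 C. After the bla reporter read, CellTiter-Glo was added in the same wells and luminescence read after 30 min at room temperature.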

Test [10] can be described thus: qHTS assay for small molecule activators of the heat shock response signaling pathway (AID 743210; active = well fitted activation curve with a large enough effect in the signal ratio in the repeat runs, with a control signal flat, not every such curve was filed as active; the % refers to the signal ratio; also: potency is read from the fitted curve at half-maximal effect; as to activation: series mostly up to about 63 µM). The essentials:
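HSE-bla HeLa cells (beta-lactamase reporter under heat shock response elements), plated overnight, then exposed to compounds 5 h at 37 C; LiveBLAzer B/G FRET substrate added, 2.5 h at room temperature, fluorescence intensity read.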
% is scaled to controls: 0 for no effect and ±100 for the full control effect.

Sequence of Aryl hydrocarbon receptor (Homo sapiens) (P35869 whole entry, looked up): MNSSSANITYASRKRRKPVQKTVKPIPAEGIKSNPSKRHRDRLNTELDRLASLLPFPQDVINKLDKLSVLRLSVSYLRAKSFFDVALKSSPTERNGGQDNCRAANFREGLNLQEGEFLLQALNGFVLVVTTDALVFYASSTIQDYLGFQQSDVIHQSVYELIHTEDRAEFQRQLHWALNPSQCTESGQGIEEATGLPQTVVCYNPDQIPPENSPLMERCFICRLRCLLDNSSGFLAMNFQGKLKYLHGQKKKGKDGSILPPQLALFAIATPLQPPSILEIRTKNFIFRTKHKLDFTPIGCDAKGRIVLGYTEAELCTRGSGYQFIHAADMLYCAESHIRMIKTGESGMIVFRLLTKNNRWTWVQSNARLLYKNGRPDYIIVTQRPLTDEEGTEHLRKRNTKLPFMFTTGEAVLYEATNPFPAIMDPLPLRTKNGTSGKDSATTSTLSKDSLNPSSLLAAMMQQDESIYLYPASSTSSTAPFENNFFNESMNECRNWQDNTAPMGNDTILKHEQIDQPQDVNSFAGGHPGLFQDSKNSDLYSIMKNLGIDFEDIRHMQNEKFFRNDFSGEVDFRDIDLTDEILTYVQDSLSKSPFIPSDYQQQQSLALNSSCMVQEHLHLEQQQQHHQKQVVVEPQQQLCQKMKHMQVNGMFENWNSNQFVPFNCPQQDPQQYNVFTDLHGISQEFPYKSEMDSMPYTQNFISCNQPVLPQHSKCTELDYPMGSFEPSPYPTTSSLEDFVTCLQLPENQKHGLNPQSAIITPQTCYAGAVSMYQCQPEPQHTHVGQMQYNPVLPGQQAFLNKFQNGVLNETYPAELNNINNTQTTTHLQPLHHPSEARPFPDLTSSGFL
Sequence of Peroxisome proliferator-activated receptor gamma (Homo sapiens) (P37231 whole entry, looked up): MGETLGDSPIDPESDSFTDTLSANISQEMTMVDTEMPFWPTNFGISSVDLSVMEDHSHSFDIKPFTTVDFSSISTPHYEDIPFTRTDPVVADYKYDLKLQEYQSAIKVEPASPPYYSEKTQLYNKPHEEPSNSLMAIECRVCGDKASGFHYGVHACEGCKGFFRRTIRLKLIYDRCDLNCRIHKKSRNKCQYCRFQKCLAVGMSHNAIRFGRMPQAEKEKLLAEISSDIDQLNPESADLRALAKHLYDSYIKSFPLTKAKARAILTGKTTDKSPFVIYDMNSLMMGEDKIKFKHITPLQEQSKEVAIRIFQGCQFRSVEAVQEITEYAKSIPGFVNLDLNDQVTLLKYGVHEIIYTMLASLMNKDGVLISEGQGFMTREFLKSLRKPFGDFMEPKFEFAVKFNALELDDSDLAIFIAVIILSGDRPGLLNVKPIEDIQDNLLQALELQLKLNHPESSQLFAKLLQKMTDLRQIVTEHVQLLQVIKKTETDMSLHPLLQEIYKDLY

Turning to `CCNc1nc(Cl)nc(NC(C)(C)C)n1`, the Potency entry in test [1], in test [2], in test [3], in test [5], in test [6] and in [7] was “inactive” in each case. Also, the Potency result in [8], in test [9] and in [10] was “inactive” each time. The compound was classed as inactive in test [4].
Consider `CC1NCCOC1c1ccccc1` (stereo not drawn), for which the Potency result in [1], in test [2], in test [3], in test [5], in test [6] and in [7] was “inactive” in each case. The Potency result in [8], in test [9] and in test [10] was “inactive” in each case. The call in [4] was inactive.
On to `C=C(C)[C@H]1CN[C@H](C(=O)O)[C@H]1CC(=O)O`, for which the Potency result in [1], in test [2], in test [3], in test [5], in test [6] and in test [7] was “inactive” in each case. In addition, the Potency entry in test [8], in [9] and in test [10] was “inactive” each time. For the same compound, in test [4], the outcome was inactive.
Take `CCC(C)(C#N)N=NC(C)(C#N)CC` (stereo not drawn): the Potency result in [1], in [2], in test [3], in test [5], in test [6] and in [8] was “inactive” throughout. In addition, the Potency result in [9] and in test [10] was “inactive” in each case. In test [4], the compound was called inactive.
As for `NNC(N)=O`, the Potency entry in test [1], in test [2], in test [3], in test [5], in test [6] and in test [7] was “inactive” each time. The Potency result in test [8], in test [9] and in test [10] was “inactive” throughout. The result in test [4] was inactive.
As for `C(COCC1CO1)OCC1CO1` (stereo not drawn), the Potency result in test [1], in [2], in test [3], in [5], in test [6] and in test [8] was “inactive” each time. Also, in test [9], the Potency result is “inactive”. Moreover, the compound was called inactive in [4].
With `BrCCc1ccccc1`, the Potency entry in [1], in test [2], in test [3], in test [5], in [6] and in test [7] was “inactive” each time. In addition, the Potency result in test [8], in [9] and in test [10] was “inactive” in each case. Further, the outcome in test [4] was inactive.
Consider `[O-][Br+2]([O-])O`, for which the Potency result in test [1], in test [2], in [3], in test [5], in test [6] and in test [8] was “inactive” each time. Moreover, the Potency entry in [9] and in [10] was “inactive” in each case. Besides, the result in test [4] was inactive.
`Clc1ccc(C(Cl)(Cl)Cl)cn1`: the Potency entry in [1], in [3], in test [5], in [6], in test [7] and in test [9] was “inactive” in each case. Also, the Potency result in test [10] was “inactive”. Besides, in test [2], the Potency is 48.6 µM (active). Further, the call in test [4] was inactive.
As to `C=CCN1CC[C@]23CCCC[C@H]2[C@H]1Cc1ccc(O)cc13`, the Potency entry in test [1], in [2], in test [3], in test [5], in test [6] and in test [7] was “inactive” in each case. For the same compound, the Potency result in test [8], in test [9] and in test [10] was “inactive” throughout. The compound was called inactive in test [4].
In the case of `COc1cccc(C=O)c1`, the Potency entry in test [1], in [2], in [3], in test [5], in test [6] and in [7] was “inactive” in each case. The Potency result in test [8], in test [9] and in test [10] was “inactive” in each case. In addition, the result in test [4] was inactive.
Take `C=CCc1cc(OC)c2c(c1)OCO2`: the Potency result in test [1], in test [2], in test [3], in test [5], in test [6] and in test [7] was “inactive” each time. The Potency result in test [8], in test [9] and in test [10] was “inactive” each time. Moreover, the outcome in test [4] was inactive.
For `CCC1(c2ccccc2)C(=O)N(COC)C(=O)N(COC)C1=O`, the Potency result in test [1], in [2], in test [3], in [5], in test [6] and in test [7] was “inactive” in each case. Also, the Potency result in test [8] and in [10] was “inactive” in each case. In [4], the outcome was inactive.
As for `N=C(N)[Se]`, the Potency entry in test [1], in test [2], in test [3], in [5], in test [6] and in [7] was “inactive” throughout. The Potency result in [8], in test [9] and in [10] was “inactive” in each case. In [4], the result was inactive.
Consider `ClCC1CO1` (stereo not drawn), for which the Potency result in [1], in test [2], in test [3], in test [5], in [6] and in test [7] was “inactive” in each case. In addition, the Potency result in test [8] and in [10] was “inactive” each time. Also, in test [4], the result was inactive.
For `CCOP(=O)(CN(CCO)CCO)OCC`, the Potency result in test [1], in test [2], in [3], in [5], in test [6] and in [8] was “inactive” throughout. For the same compound, the Potency result in test [9] and in [10] was “inactive” each time. In addition, the result in [4] was inactive.
Regarding `CC(C)(N)Cc1ccc(Cl)cc1`, the Potency result in [1], in test [2], in test [3], in test [5], in [6] and in test [8] was “inactive” each time. Besides, the Potency entry in [9] and in test [10] was “inactive” throughout. Also, the compound was classed as inactive in test [4].
Consider `Clc1cc2c(cc1Cl)Oc1cc(Cl)c(Cl)cc1O2`, for which the activity change, negative = cytotoxicity in test [1] is 1.38% [at 0.342 µM] (inactive); in [6] it was 15.5% [at 0.275 µM, co-treated with 50 nM rosiglitazone] (inactive); in test [9], -11.9% [at 0.275 µM] (inactive). In addition, the Potency in test [2] is 0.0011 µM (active). In addition, the viability change, negative = cytotoxic is -4.26% [at 0.341 µM] (inactive) in test [3] and -8.47% [at 0.338 µM] (inactive) in test [8]. The activation in test [4] is -9.85% [at 0.285 µM] (inactive); in [10], -0.0962% [at 0.275 µM] (inactive). In test [5], the ratio activity, negative = inhibition is -3.27% [at 0.275 µM] (inactive).
Regarding `COP(=O)(OC)O/C(C)=C/C(=O)N(C)C`, the Potency result in test [1], in test [2], in test [3], in test [5], in test [7] and in [8] was “inactive” each time. For the same compound, the Potency entry in test [9] and in [10] was “inactive” in each case. For the same compound, the outcome in [4] was inactive.
Regarding `CC(C)N(Cc1ccccc1)C(=O)C(C)(C)C`, the Potency entry in test [1], in test [2], in test [3], in test [5], in test [7] and in test [8] was “inactive” throughout. The Potency entry in test [9] and in [10] was “inactive” each time. Also, in [4], the compound was called inactive.
Regarding `CCCCS(=O)(=O)Cl`, the Potency result in [1], in test [2], in test [3], in test [5], in test [6] and in test [8] was “inactive” each time. For the same compound, the Potency entry in [9] and in test [10] was “inactive” in each case. In addition, the compound was called inactive in [4].
Take `c1cncc([C@@H]2CCCCN2)c1`: the Potency result in test [1], in test [2], in test [3], in test [5], in test [7] and in test [8] was “inactive” in each case. Moreover, the Potency entry in test [9] and in [10] was “inactive” each time. In addition, in test [4], the outcome was inactive.
For `CCOC(=O)Nc1cccc(OC(=O)Nc2ccccc2)c1`, the Potency entry in test [1], in test [3], in [6], in test [7], in test [8] and in test [9] was “inactive” in each case. In test [10], the Potency result was “inactive”. The Potency in test [2] is 54.5 µM (active). Besides, the compound was called inactive in test [4].
On to `CCCCCCCCBr`, for which the Potency entry in test [1], in [2], in test [3], in test [6], in [7] and in test [8] was “inactive” each time. Further, the Potency entry in test [9] and in test [10] was “inactive” throughout. For the same compound, the result in test [4] was inactive.
Take `CCOC(=O)C(Cl)Cc1cc(-n2nc(C)n(C(F)F)c2=O)c(F)cc1Cl` (stereo not drawn): the Potency result in test [1], in test [2], in test [3], in test [5], in [6] and in test [8] was “inactive” in each case. Also, the Potency result in test [9] and in test [10] was “inactive” each time. Further, the outcome in test [4] was inactive.
For the compound `O=P(O)(O)CN(CP(=O)(O)O)CP(=O)(O)O`, the Potency result in [1], in test [2], in [3], in test [6], in [7] and in [8] was “inactive” throughout. Further, the Potency result in [9] and in test [10] was “inactive” each time. The call in test [4] was inactive.
`C[C@H]1CCCC(=O)CCC/C=C/c2cc(O)cc(O)c2C(=O)O1`: the Potency in test [1] is 18.6 µM (active); in [3], 37.1 µM (active) and inactive; in test [10], 12.7 µM (active). Also, the Potency result in test [2], in test [5] and in test [8] was “inactive” each time. The compound was classed as inactive in test [4].
With `C/C=C/CC#N`, the Potency entry in [1], in test [2], in test [3], in test [6], in test [7] and in test [8] was “inactive” each time. The Potency result in test [9] and in test [10] was “inactive” in each case. The outcome in test [4] was inactive.
